# PMC4336329 (PLoS ONE, 2015)
# Among all 310,000 compounds or so, about 14,000 (4.5%) showed an effect of 50% or more. The effect is printed as a negative number. The sample as a whole holds a higher share of strong results than the screen did.
# Biological target: human ether-à-go-go-related gene (hERG) potassium channel (human, UniProt Q12809)
# Experiment: primary screen, population patch clamp on CHO cells stably expressing hERG; higher = less effect of the substance
# 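Note: peak tail current of the secondary pulse compared with the same well before compound.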
# Sequence of human ether-à-go-go-related gene (hERG) potassium channel (Q12809 whole entry, looked up): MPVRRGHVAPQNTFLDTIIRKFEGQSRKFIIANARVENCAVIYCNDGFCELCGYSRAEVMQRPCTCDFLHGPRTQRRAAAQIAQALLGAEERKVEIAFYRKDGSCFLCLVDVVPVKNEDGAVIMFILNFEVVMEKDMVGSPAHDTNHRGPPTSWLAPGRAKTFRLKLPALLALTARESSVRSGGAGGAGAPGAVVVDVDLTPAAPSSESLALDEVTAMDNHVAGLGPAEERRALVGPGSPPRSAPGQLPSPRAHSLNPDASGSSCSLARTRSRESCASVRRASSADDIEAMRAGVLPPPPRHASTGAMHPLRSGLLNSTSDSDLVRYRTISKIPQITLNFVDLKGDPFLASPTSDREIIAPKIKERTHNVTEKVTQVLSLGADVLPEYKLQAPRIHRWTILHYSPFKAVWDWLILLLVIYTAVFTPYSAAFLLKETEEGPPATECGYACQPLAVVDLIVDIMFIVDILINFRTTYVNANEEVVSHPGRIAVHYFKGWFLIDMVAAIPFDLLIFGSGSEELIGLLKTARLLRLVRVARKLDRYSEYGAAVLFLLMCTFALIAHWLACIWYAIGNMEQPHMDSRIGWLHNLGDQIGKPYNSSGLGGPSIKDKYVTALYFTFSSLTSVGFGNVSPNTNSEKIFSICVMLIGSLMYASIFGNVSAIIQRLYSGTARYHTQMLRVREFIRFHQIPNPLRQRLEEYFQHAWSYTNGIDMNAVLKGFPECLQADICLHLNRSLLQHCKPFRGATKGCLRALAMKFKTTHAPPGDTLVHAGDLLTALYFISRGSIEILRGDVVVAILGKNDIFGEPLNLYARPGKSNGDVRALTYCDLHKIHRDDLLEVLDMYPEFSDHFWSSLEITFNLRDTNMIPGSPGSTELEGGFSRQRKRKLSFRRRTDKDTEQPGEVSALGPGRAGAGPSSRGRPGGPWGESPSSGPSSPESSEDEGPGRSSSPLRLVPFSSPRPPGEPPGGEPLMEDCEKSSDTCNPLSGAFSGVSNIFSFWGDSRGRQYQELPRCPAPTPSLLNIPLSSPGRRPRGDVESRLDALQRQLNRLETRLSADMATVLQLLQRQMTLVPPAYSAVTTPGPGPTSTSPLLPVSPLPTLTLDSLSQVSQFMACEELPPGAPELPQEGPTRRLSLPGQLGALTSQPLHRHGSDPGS
row,SMILES,"hERG current change (%, negative = inhibition) at 10uM"
1,COc1ccc(-c2cc(C(=O)N3CCc4ccccc4C3)no2)cc1,-0.668%
2,C[C@H](NC(=O)N1CCC(Cc2ccccc2)CC1)C(=O)O,15.5%
3,CCOC(=O)c1cn2nc(Oc3cccc(C(F)(F)F)c3)ccc2n1,-6.27%
4,COc1ccc(CNc2nc3nc(-c4ccccc4)cc(=O)n3[nH]2)cc1OC,-13.1%
5,CC(C)Oc1ccc(S(=O)(=O)N2CCCCC2)cc1NC(=O)CN1C(=O)NC2(CCCC2)C1=O,-2.87%
6,O=C(O)c1c(-n2cccc2)sc2c1CCCC2,24.4%
7,CCn1ccnc1CN(C)Cc1cn(-c2ccc(C)cc2)nc1-c1ccc(F)cc1,-39.9%
8,CCC(=O)N1CCCc2cc(S(=O)(=O)N3CCN(c4ccccc4F)CC3)ccc21,-23.7%
9,CCN1CCN(CCCNC(=O)CCc2nc(-c3ccc(OC)cc3)no2)CC1,-2.35%
10,COc1cccc(OC)c1C(=O)Nc1cccc(-n2cnnn2)c1,15.7%
11,COc1ccc(NC(=O)CN2CC(c3ccccc3)CC2=O)cc1OC (centres unmarked),8.33%
12,Cc1ccc(C(=O)NCCCn2ccnc2)cn1,4.36%
13,O=C(NC(=S)Nc1ccc(S(=O)(=O)N2CCCCCC2)cc1)c1cccs1,-5.3%
14,O=C(O)c1ccc(NS(=O)(=O)c2ccc(Cl)cc2)cc1,0.513%
15,O=C(COC(=O)c1ccc2ncsc2c1)NCc1ccc(Cl)cc1,-4.62%
16,COc1ccc(/C=C/C2=NC(=C\N(C)C)/C(=O)O2)cc1,-37.6%
17,Cc1nc2cc(-c3ccccc3)nn2c(C)c1CCC(=O)NCc1ccco1,-37.4%
18,O=C(NCc1ccc(Cl)cc1)C1CCN(S(=O)(=O)c2cccs2)CC1,-3.7%
19,O=C1NN(c2cccc(Br)c2)C(=O)/C1=C\c1ccc(O)cc1,12%
20,CCn1c(C(=O)N2CCC(C(=O)NCc3ccc(OC)cc3)CC2)cc2sccc21,-41.9%
21,CCN1CSC(=S)N(Cc2ccccc2)C1,12.2%

row,SMILES,"hERG current change (%, negative = inhibition) at 10uM"
1,CCOc1ccccc1CNC(=O)C1CCCN(c2ncnc3c2nc2n3CCCCC2)C1 (centres unmarked),-51.6%
2,O=C(CNS(=O)(=O)c1ccccc1)OCC(=O)c1ccc([N+](=O)[O-])cc1,-3.22%
3,NC(=O)c1cn(C2CCCCC2)c2ccccc2c1=O,-65.2%
4,CC(C)c1ccc(/C=C(\NC(=O)c2ccccc2)C(=O)NCCCN2CCOCC2)cc1,-71.4%
5,COc1ccc(/C=N/NC(=O)c2ccc(Cn3cc([N+](=O)[O-])cn3)o2)cc1O,15.8%
6,CCOc1ccccc1Oc1coc2cc(OCC(=O)O)ccc2c1=O,24.3%
7,Cc1ccc(-n2c(C)cc(/C=C3\NC(=O)NC3=O)c2C)c(C)c1,-5.9%
8,Cc1csc(NC(=O)CSc2nnc3ncccn23)n1,-14.3%
9,CC(C)CN(C(=O)c1ccc([N+](=O)[O-])s1)c1c(N)n(Cc2ccccc2)c(=O)[nH]c1=O,10.3%
10,N#Cc1ccc(NC(=O)CN2CCCC2)cc1Cl,0.986%
11,O=C1c2cccc3cccc(c23)C(=O)N1CCN1CCN(CC(O)COc2ccc3ccccc3c2)CC1 (centres unmarked),-11.7%
12,Cc1[nH]c2ccccc2c1CN1CCC(Cc2ccccc2)CC1.O=C(O)C(=O)O,-67.4%
13,COc1ccc(NC(=O)CN2CCN(CC(=O)Nc3ccc(OC)cc3)CC2)cc1,-76.6%
14,COc1ccc(Nc2cc(C)nc3ccccc23)cc1.Cl,-36.5%
15,O=C(Nc1ccnn1C1CCN(C2CCCC2)CC1)c1ccccc1,1.61%
16,CC(=O)n1cc([C@@H]2C=C(C(=O)N3CCN(C)CC3)O[C@H](OCc3ccc(CO)cc3)C2)c2ccccc21,-41.7%
17,O=C(NCc1ccncc1)c1cc(S(=O)(=O)N2CCOCC2)c(Cl)cc1Cl,-13.3%
18,CCN(CC)S(=O)(=O)c1cccc(C(=O)Nc2nncs2)c1,1.66%
19,N=c1c(C(=O)NC2CCCC2)cc2c(=O)n3ccccc3nc2n1C1CCCC1,-82.2%
20,COc1cccc(CCNC(=O)CC2C(=O)NCCN2Cc2ccc(C)o2)c1 (centres unmarked),15.7%
